LYP inh 2: PTPN22 phosphatase inhibitors, primary screen, biochemical, DiFMUP fluorescence, 2 µM; Tyrosine-protein phosphatase non-receptor type 22 (Homo sapiens), Q9Y2R2; recombinant LYP catalytic domain; inhibition, % at 2 µM; 96,000 tested, 0.21% active; AID 640, 2007;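 active means inhibition at 2 µM at or above a set limit, the screen mean plus 3 SD, cut at about 24% in these data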;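 further: 0% = DMSO with enzyme and 100% = enzyme fully blocked by orthovanadate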
Target sequence (Q9Y2R2 whole entry, looked up, the tested form may be a part): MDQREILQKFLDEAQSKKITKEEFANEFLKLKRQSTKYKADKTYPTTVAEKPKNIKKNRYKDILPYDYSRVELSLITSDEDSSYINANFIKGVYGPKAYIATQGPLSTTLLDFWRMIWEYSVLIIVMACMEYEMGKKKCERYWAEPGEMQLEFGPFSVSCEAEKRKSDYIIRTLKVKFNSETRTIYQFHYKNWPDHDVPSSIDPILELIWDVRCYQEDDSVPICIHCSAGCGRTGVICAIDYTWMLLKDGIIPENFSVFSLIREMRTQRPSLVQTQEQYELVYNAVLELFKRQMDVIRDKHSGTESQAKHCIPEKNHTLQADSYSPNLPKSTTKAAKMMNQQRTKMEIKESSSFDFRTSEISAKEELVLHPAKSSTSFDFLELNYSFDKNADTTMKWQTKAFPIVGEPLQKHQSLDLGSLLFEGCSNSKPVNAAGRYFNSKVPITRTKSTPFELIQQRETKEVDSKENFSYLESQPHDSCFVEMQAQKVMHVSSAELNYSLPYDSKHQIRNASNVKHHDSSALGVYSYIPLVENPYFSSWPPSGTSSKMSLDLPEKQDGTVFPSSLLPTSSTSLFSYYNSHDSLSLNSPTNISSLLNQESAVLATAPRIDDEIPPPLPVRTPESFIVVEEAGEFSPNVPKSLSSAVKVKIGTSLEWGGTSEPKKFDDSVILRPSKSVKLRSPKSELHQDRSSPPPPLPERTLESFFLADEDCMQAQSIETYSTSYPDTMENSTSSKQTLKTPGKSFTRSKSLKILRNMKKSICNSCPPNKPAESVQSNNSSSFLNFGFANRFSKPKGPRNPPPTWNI
sEH activator: soluble epoxide hydrolase activators, primary screen, biochemical, human sEH; Bifunctional epoxide hydrolase 2 (Homo sapiens), P34913; purified human sEH enzymatic activity, activator screen; activation, % at 2 µM; 91,000 tested, 0.04% active; AID 717, 2007; in the data active means activation above about 37%
PLAP activator: PLAP enzyme activators, biochemical, luminescence, HTS; AID 696, 2007; Alkaline phosphatase, placental type (Homo sapiens), P05187; activation fold at 20 µM; purified PLAP enzyme, luminescent substrate read-out; stronger effect = higher value; 96,000 tested, 1.2% active; in the data active means activation fold above about 2
EphB4 ephrin blk: EphB4-ephrin-B2 interaction antagonists, primary screen, biochemical, TNYL-RAW peptide probe, fluorescence polarization. Ephrin type-B receptor 4 (Homo sapiens), P54760. EphB4 LBD / TNYL-RAW-Alexa532 peptide. inhibition, % at 7 µM. 97,000 tested, 0.15% active;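 active means inhibition above the screen-wide mean inhibition plus 3 SD, cut at about 15% in these data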;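 further: 0% = DMSO wells and 100% = excess unlabeled TNYL-RAW peptide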
sEH inh: soluble epoxide hydrolase inhibitors, primary screen, biochemical, human sEH; 91,000 tested, 0.34% active; inhibition, % at 2 µM; Bifunctional epoxide hydrolase 2 (Homo sapiens), P34913; recombinant human sEH enzymatic activity assay; in the data active means inhibition above about 80%
PTPN22 act: LYP phosphatase activators, primary screen, biochemical, DiFMUP fluorescence, 2 µM; activation, % at 2 µM; recombinant LYP; 0 = plate median, 100 = signal doubled; Tyrosine-protein phosphatase non-receptor type 22 (Homo sapiens), Q9Y2R2; 96,000 tested, 0.11% active;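 active means activation at 2 µM above a set limit, the mean plus 5 SD, cut at about 37% in these data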
* hit, by the source's call; x = no result shown. Shown are actives, neighbours in structure and some others; about 1.6% of the full set was active somewhere.

SMILES	LYP inh 2	sEH activator	PLAP activator	EphB4 ephrin blk	sEH inh	PTPN22 act
COc1ccc(/C=N/NC(=O)c2ccc(COc3ccccc3Cl)o2)cc1	3.9	-83.5	0.9	-1.9	84.0*	0.2
O=C(c1cccs1)c1coc2ccc(O)c(CN(CCO)CCO)c12	17.7	5.4	2.4*	2.0	-7.8	-16.5
O=C(NCCc1c[nH]c2ccccc12)C1CCC(Cn2c(=S)[nH]c3ccccc3c2=O)CC1 (stereo unspecified)	7.5	-94.7	1.8	-0.3	94.8*	-9.0
COc1cccc(-c2cc(C(=O)NCCCn3ccnc3)no2)c1	5.9	-0.2	0.9	2.0	-2.1	-4.5
O=C1C(=O)N(CCCn2ccnc2)C(c2cccnc2)/C1=C(/O)c1ccccc1 (stereo unspecified)	0.5	-17.1	x	1.2	20.0	0.8
O=C(NCc1ccccn1)C1CCN(Cc2cnn(-c3ccccc3)c2-n2cccc2)CC1	-0.9	-7.1	1.8	-1.2	10.0	0.6
CCn1c(SCC(=O)c2ccc(OC)cc2)nnc1C(C)NC(=O)c1ccc(OC)cc1 (stereo unspecified)	-2.7	5.6	1.3	-3.6	-3.4	6.2
CCCc1nnc(NC(=O)CNc2ccc(F)cc2)s1	0.2	0.8	1	16.0*	-1.3	-3.0
Cc1[nH]nc2c1C(c1ccccc1F)CC(=O)N2 (stereo unspecified)	0.1	-3.5	1.4	5.0	5.3	-1.7
COc1cccc(CNC(=O)C2CCN(Cc3cnn(-c4ccccc4)c3-n3cccc3)CC2)c1	1.5	-72.7	2.2*	2.6	73.4	0.2
Cc1cccc(C(=O)N2CCN(c3ccc(C(F)(F)F)cn3)CC2)c1C	-5.3	11.2	2.1*	6.7	-11.9	6.0
COc1cc(NS(=O)(=O)c2ccc(NC(C)=O)cc2)nc(OC)n1	-9.6	21.9	1.1	-1.3	-24.7	11.2
COc1ccccc1NS(=O)(=O)CC12CCC(CC1=O)C2(C)C (stereo unspecified)	-1.4	12.9	1	-1.9	-13.6	-0.8
C/C(=N/NC(=O)c1ccccn1)c1ccco1	-3.9	2.7	1.2	3.0	-3.5	6.4
Cc1[nH][nH]c(=O)c1C(c1ccc(-c2ccc(Cl)cc2Cl)o1)c1c(C)[nH][nH]c1=O	-4.6	13.1	2.7*	5.0	-13.4	5.3
COc1ccc(CC(=O)Nc2ccc(S(=O)(=O)Nc3nccc(C)n3)cc2)cc1	6.7	4.0	2.1*	-5.6	-6.0	-7.2
O=C(NNC(=O)c1ccc2ccccc2c1O)c1ccccc1Cl	24.3*	11.3	1.5	2.9	-7.7	-20.1
CCOC(=O)c1sc(NC(=O)C(CC)Sc2nnc3c4ccccc4n(C(C)C)c3n2)nc1C (stereo unspecified)	4.5	x	1.6	5.8	x	-7.2
COc1ccc(NC(C)=O)cc1NC(=O)CSc1nc2ncccc2[nH]1	3.9	9.7	2.4*	-2.4	-11.2	-3.6
O=C(c1ccccn1)N1CCN(c2ccc(C(F)(F)F)cn2)CC1	-11.0	0.0	x	-7.3	0.0	6.5
CCOC(=O)c1cnc(Nc2nc3ccccc3o2)nc1CN1CCN(C)CC1	4.7	12.2	2*	16.1*	-14.1	-1.1
Cc1ccccc1CSCCNC(=O)CCSc1ccccc1	8.4	-81.0	0.9	1.6	80.9*	-6.3
O=C(NNC1=C(C(=O)C(F)(F)F)CCC1)c1cccc(Cl)c1	4.2	1.5	2*	0.7	-3.8	-2.8
CCCCc1nc(SCC(=O)Nc2cc(C)on2)n[nH]1	-30.3	2.9	2.3*	0.9	-4.2	29.5
Cc1ccccc1OC(=O)C1C(c2ccccc2)C(C(=O)O)C1c1ccccc1 (stereo unspecified)	4.3	23.3	1.2	5.8	-26.1	-2.9
SMILES	LYP inh 2	sEH activator	PLAP activator	EphB4 ephrin blk	sEH inh	PTPN22 act
Cc1ccc(Nc2cc(C)nn2-c2nc(C)cc(=O)[nH]2)cc1	25.5*	x	1.4	5.9	x	-27.3
CCn1nc(NC(=O)c2ccccn2)c2cc3cc(C)ccc3nc21	-10.2	-7.1	1.8	-2.0	6.6	7.9
OCCN1CCOCCN(CCO)CCOCC1	-7.7	-2.3	2*	-4.6	1.8	7.1
CCn1c(CSc2nc3ccccc3s2)nnc1SCC(=O)c1ccc(O)c(O)c1	45.5*	-11.1	0.5	0.3	9.3	-44.5
C=C(C)C(=O)OC1(C(F)(F)F)Oc2cc(C)ccc2NC1=O (stereo unspecified)	-7.2	40.6*	1.1	5.7	-41.1	11.3
Cc1ccc(NC(C)c2cc(Cl)ccc2O)cc1 (stereo unspecified)	3.2	14.5	1.3	5.5	-15.6	-0.7
O=C(CSc1ncn[nH]1)Nc1nc(-c2ccccc2)cs1	11.7	3.5	2.8*	6.3	-1.0	-11.1
CCS(=O)(=O)N1CCN(Cc2nc3ccccc3c(=O)[nH]2)CC1	x	x	1.1	x	x	x
COc1cc(/C(C#N)=C/c2ccccc2)c([N+](=O)[O-])cc1OC	-0.1	2.7	x	0.7	2.3	-0.9
Cc1cc(=O)[nH]c(SC/C=C/c2ccccc2)n1	1.1	-5.6	1	-5.5	5.5	-3.9
N#C/C(=C(/O)CN1C(=O)c2ccccc2C1=O)c1nc2ccccc2[nH]1	9.0	5.9	2.1*	5.4	-7.2	-8.6
CC(C)CCOc1ccc(Cl)cc1CN1CCOCC1	12.7	-1.6	1.8	3.3	3.5	-10.0
CCC1CCCCN1CCCNC(=O)c1cn(CC(C)C)c(=O)c2cc(OC)c(OC)cc12 (stereo unspecified)	15.8	-42.4	2*	-1.1	41.9	-17.0
CCOC(=O)c1cc(C#N)c(Oc2ccccc2OC)nc1-c1ccccc1	10.5	-7.8	1.4	-1.7	7.4	-8.3
CCCNc1cc(=O)n(C)c(=O)n1C	25.4*	-1.0	0.9	-1.4	1.1	-25.9
COc1ccc(-c2cc(-c3ccc(OC)c(OC)c3)n[nH]2)c(O)c1	5.3	5.1	2.2*	-2.9	-6.4	-6.2
CCCCN(CCCNc1ncnc2nc[nH]c12)c1ccccc1	x	x	1.6	x	x	x
COc1cc(/C=N/N2C(=O)CSC2=S)ccc1O	-0.4	5.3	2.2*	-1.9	-6.8	2.1
COc1ccc(CCNC(=O)COc2ccc(S(=O)(=O)NC(C)C)cc2Cl)cc1OC	10.6	-25.8	1.2	-1.1	25.8	-5.8
Cc1cc(C)c(S(=O)(=O)Nc2c(C)[nH]c(=O)[nH]c2=O)c(C)c1	-0.7	-2.8	0.9	-4.8	3.8	4.0
Cc1cc(NC(=O)Cn2c(C)nc3ccccc3c2=O)ccc1Br	-4.7	5.4	0.9	-3.3	-2.3	7.8
O=C(NCCN1CCOCC1)c1ccc(Cl)c(S(=O)(=O)N2CCCCCC2)c1	x	x	1.7	x	x	x
O=S(=O)(/N=C(/Nc1cc(N2CCOCC2)ncn1)c1ccc(F)cc1)c1ccccc1	2.2	16.0	2.1*	-3.5	-12.0	-2.0

Screening results from PubChem.
